Source: PubChem (National Center for Advancing Translational Sciences (NCATS))
Casp1 inh: allosteric or competitive inhibitors of human caspase-1; Caspase-1 enzyme, Ac-WEHD-AFC fluorogenic rate; AID 900; P29466; Potency, µM (series often up to 57.5 µM), usual class: inhibitors; actives 0.03% (n = 75,000)
ERK AVP block: inhibitors of vasopressin-stimulated ERK signaling pathway. AID 995. Potency, µM (doses to about 57.5 µM), hits mostly inhibitors. actives 0.99% (n = 72,000). HEK293-V1b, vasopressin-stimulated pERK AlphaScreen; also: nearly all actives have a fitted effect of over 55% in size
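HEK293 cells stably expressing V1b receptor, seeded overnight in 1% FBS, were treated with compounds for 30 min at 37C, then stimulated 5 min with 25 nM vasopressin; phospho-ERK read by AlphaScreen SureFire after lysis.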
Caspase-7 inhib: allosteric or competitive inhibitors of human caspase-7. recombinant caspase-7, Ac-DEVD-AFC fluorescence rate. P55210. actives 0.02% (n = 75,000). Potency, µM (titrated, usually from 57.5 µM), usual class: inhibitors; active = well fitted inhibition curve with a large enough effect in the main read-out, with a control signal flat, not every such curve was filed as active; inconclusive = small, poorly fitted or top-dose-only effect, or a change in a side signal
15-hLO inh: blocks human 15-lipoxygenase activity. purified 15hLO-1, xylenol orange hydroperoxide absorbance. actives 1.4% (n = 74,000). Potency, µM (titrated, usually from 57.1 µM), hits mostly inhibitors. P16050; also: nearly all actives have a fitted effect of over 55% in size
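Purified human 15hLO-1 (40 nM) in 25 mM Hepes pH 7.5, 0.01% Triton X-100, preincubated 15 min RT with compound, then 50 uM arachidonic acid for 6 min. Hydroperoxide read by ferrous/xylenol orange, 30 min; 573/405 nm absorbance ratio gave progress.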
ALOX15B inhib: inhibitors of human 15-lipoxygenase 2 (ALOX15B); O15296; Potency, µM (doses to about 57.1 µM), usual class: inhibitors; actives 0.56% (n = 110,000); purified 15hLO-2, xylenol orange hydroperoxide absorbance; also: nearly all actives have a fitted effect of over 60% in size
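Purified human 15hLO-2 (50 nM) preincubated 15 min with compound, then 45 uM arachidonic acid for 90 min at RT in 25 mM Hepes pH 7.5, 0.01% Triton X-100. Hydroperoxide detected by Fe-xylenol orange; 573/405 nm absorbance ratio.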
Each line names hits and unclear results; the compound was inactive in the other large screens. Hits are enriched below; roughly 1.7% of the tested compounds scored in any of these assays. Unless noted, calls follow the shape of the dose curve; as a rule, active = well fitted curve in the direction sought with a large enough effect; inconclusive = small, poorly fitted or top-dose-only effect, or another doubt; inactive = no such curve, though single readings can be large; an effect the other way counts as inactive or inconclusive.

Cc1noc(C)c1-c1nc(N(C)C)c2ccccc2n1	15-hLO inh 16µM
CC[C@@]1([N+](=O)[O-])C[C@H]2C=C[C@@H]1C2	none
Cc1ccc(N2CSC3=C(C#N)C(c4cccs4)CC(=O)N3C2)cc1 (stereo unspecified)	ALOX15B inhib 13µM (no result: Casp1 inh, ERK AVP block, Caspase-7 inhib, 15-hLO inh)
COC(=O)c1[nH]c2cc(OC)c(OC)cc2c1NC(=O)CN1CCN(Cc2ccccc2)CC1	ERK AVP block 10µM
O=C(Nc1ccc(Cl)cc1C(=O)NCc1cccnc1)c1ccco1	none
Cc1ccc2c(CC(=O)OCc3csc(C)n3)coc2c1	none (no result: ALOX15B inhib)
Cc1ccc(-n2nnnc2SCC(=O)NCCC2=CCCCC2)c(C)c1	15-hLO inh 32µM
Cc1cc(C)nc(Nc2nc(=O)c3ccccc3s2)n1	15-hLO inh 7.9µM
CSCC[C@@H]1NC(=O)C/C=C\[C@@H](C)COC(=O)[C@@H](C)COC1=O	none (no result: ALOX15B inhib)
COC(=O)c1cc(NCc2c(F)cccc2Cl)ccc1N1CCOCC1	ERK AVP block inconclusive, 15-hLO inh 16µM
CCCN1C[C@@H](CSC)C[C@H]2c3cccc4[nH]cc(c34)C[C@@H]21	none
O=C(N/N=C1/C[C@@H](O)[C@@H](O)[C@@H]2[C@@H]3C(=O)N(C[C@@H]4CCCO4)C(=O)[C@H]3CC[C@H]12)OCc1ccccc1	15-hLO inh inconclusive (no result: ALOX15B inhib)
C[C@@]12C(=O)OC(=O)[C@@]1(C)[C@H]1CC[C@@H]2O1	ERK AVP block 7.9µM
O=C(Nc1ccc2nn(-c3ccccc3)nc2c1)c1ccc2c(c1)OCCO2	ERK AVP block 15.8µM
CC1=NOC(=O)/C1=C/c1ccc(-c2ccc(Cl)cc2)o1	ALOX15B inhib 7.9µM (no result: Casp1 inh, ERK AVP block, Caspase-7 inhib, 15-hLO inh)
CN(C)c1ncc2nc(-c3cc(F)cc(F)c3)c(=O)n(Cc3ccc(F)cc3)c2n1	none (no result: Casp1 inh)
COc1ccc(C2SCCN2S(=O)(=O)c2ccc(F)cc2)cc1OC (stereo unspecified)	ERK AVP block 13µM
COc1ccc(CNc2oc(-c3ccccc3)nc2C#N)cc1	ERK AVP block 31.6µM
CC12C(=O)OC(=O)C1(C)C1CCC2O1 (stereo unspecified)	ERK AVP block inconclusive
N#Cc1c2c(c(NCc3ccco3)n3c1nc1ccccc13)CCC2	Caspase-7 inhib inconclusive, 15-hLO inh 5µM (no result: Casp1 inh)
COc1ccc2c(c1OC)OCC(c1ccc(OC)c(OC)c1OC)C2 (stereo unspecified)	none
Cc1cccc(CNc2ncnc3ccc(-c4cccnc4)cc23)c1	ERK AVP block 2µM, 15-hLO inh inconclusive
COc1cc(OC)c(C2CC(=O)N3CN(c4ccc(C)cc4)CSC3=C2C#N)cc1OC (stereo unspecified)	15-hLO inh inconclusive, ALOX15B inhib inconclusive
C=CC(C)n1c(Br)nc2c1c(=O)[nH]c(=O)n2C (stereo unspecified)	none
COc1ccc2c(c1)N(CC[C@H]1CCCCN1C)c1ccccc1S2	none
CC(C)(C)OC(=O)NCCCCCc1nnc(SCC(=O)Nc2cccc(Cl)c2)o1	ERK AVP block 25µM
CN1CSC2=C(C#N)C(c3cccc(OCc4ccccc4)c3)CC(=O)N2C1 (stereo unspecified)	15-hLO inh 5µM, ALOX15B inhib inconclusive
C[C@H]1COC(=O)[C@H]2CCCN2C(=O)[C@@H](C)COC(=O)[C@H]2CCCN2C1=O	none (no result: ALOX15B inhib)
Cc1cc(C)n(CC(O)Cn2ccc3ccccc32)n1 (stereo unspecified)	none (no result: Casp1 inh, ERK AVP block, Caspase-7 inhib, 15-hLO inh)
CO[C@H]1COC(=O)CCC[C@H](C)[C@H](OC)COC(=O)C/C=C\[C@@H]1C	Casp1 inh inconclusive (no result: ALOX15B inhib)
C/C(CCN1CCCCc2nc(C)c(C)cc21)=N\OC[C@@H](O)COCc1ccco1	none (no result: ALOX15B inhib)
COc1cc(C(=O)NCCN2CCOCC2)cc(OC)c1OC	none (no result: Casp1 inh, ERK AVP block, Caspase-7 inhib, 15-hLO inh)
COC(=O)c1cccc(Nc2nc3ccccc3nc2C)c1	ERK AVP block 25µM
CNC(=S)NCCc1ccc(OC)c(OC)c1	none (no result: Casp1 inh, ERK AVP block, Caspase-7 inhib, 15-hLO inh)
Cn1c(=O)c2c(nc(CN3CCN(c4ccccc4)CC3)n2Cc2ccccc2F)n(C)c1=O	none
COc1ccc(-c2nc(C#N)c(NCc3ccc(F)cc3)o2)cc1OC	ERK AVP block 25.1µM
COc1ccc(OC)c(S(=O)(=O)Nc2ccc(O)c(Sc3ncn[nH]3)c2)c1	15-hLO inh 13µM
N#CC1=C(N)Oc2n[nH]c(-c3ccncc3)c2C1c1ccsc1 (stereo unspecified)	ERK AVP block 10µM, 15-hLO inh inconclusive
OCc1nc2ccccc2n1CC(O)Cn1ccc2ccccc21 (stereo unspecified)	ERK AVP block 16µM
COc1ccc(CCNC(=S)Nc2cc(C)ccc2C)cc1	ALOX15B inhib 25µM (no result: Casp1 inh, ERK AVP block, Caspase-7 inhib, 15-hLO inh)
CCSC1=NC(=O)/C(=C2/C=Cc3ccccc3N2CC)S1	ERK AVP block 25µM
CC(=NC1CCCCC1)C1=C(O)c2ccccc2C1=O	ERK AVP block inconclusive, ALOX15B inhib 16µM
CC(=O)[C@@]1(N=Nc2ccc(S(N)(=O)=O)cc2)CCOC1=O	none
CN(C)c1nc(-c2ccc3c(c2)OCO3)nc2ccccc12	15-hLO inh inconclusive
COc1ccc(CCN2C(=O)CC(Nc3ccc(N4CCOCC4)cc3)C2=O)cc1OC (stereo unspecified)	ERK AVP block inconclusive, 15-hLO inh inconclusive, ALOX15B inhib 25.1µM
CC#C[C@]1(O)CC[C@H]2[C@@H]3CCC4=CC(=O)CCC4=C3[C@H](c3ccc(N(C)C)cc3)C[C@@]21C	ERK AVP block 12.6µM, 15-hLO inh 10µM
CCN1CCN(c2ncnc3c2cnn3-c2ccccc2)CC1	none (no result: Casp1 inh, ERK AVP block, Caspase-7 inhib, 15-hLO inh)
N=c1c2c(-c3ccccc3)c(-c3ccccc3)n(Cc3ccccc3)c2ncn1CCCn1ccnc1	none (no result: Casp1 inh, ERK AVP block, Caspase-7 inhib, 15-hLO inh)
CCOC(=O)C1=C(C)NC(SCC(=O)OC)=C(C#N)C1c1ccc(C(=O)OC)cc1 (stereo unspecified)	15-hLO inh 5µM
COc1ccc2[nH]cc(CCNc3ccnc(-c4cccc(NS(C)(=O)=O)c4)n3)c2c1	ERK AVP block 13µM, 15-hLO inh 20µM
CCn1c(SCC(=O)N2CCCCC2C)nc2ccsc2c1=O (stereo unspecified)	none (no result: Casp1 inh, ERK AVP block, Caspase-7 inhib, 15-hLO inh)
COC(=O)C/C=C\[C@@H](C)[C@@H](/C=N\O[C@@H]1O[C@H](COC(C)=O)[C@@H](OC(C)=O)[C@H](OC(C)=O)[C@H]1OC(C)=O)NS(=O)(=O)c1ccc(C)cc1	none (no result: ALOX15B inhib)
COc1ccc(-c2cnn(-c3ccccc3)c2N)cc1OC	none
COc1cccc(CCc2ccccc2OCC[C@@H]2C[C@@H](O)CN2C)c1	15-hLO inh 20µM
COC(=O)C1=C(C)Nc2ccc(C)cc2S1	ERK AVP block inconclusive, 15-hLO inh 10µM, ALOX15B inhib 6.31µM
CC(=O)N1CCN(c2ccc(NCc3ccc(C)cc3)cc2)CC1	15-hLO inh 12.6µM, ALOX15B inhib 10µM
Cc1ccc2cc(CN(Cc3ccc4c(c3)OCO4)Cc3nnnn3Cc3ccco3)c(=O)[nH]c2c1C	Casp1 inh inconclusive, 15-hLO inh 25µM
O=C(Nc1ccc(Cl)cc1C(=O)Nc1ccncc1)c1ccco1	ERK AVP block inconclusive, 15-hLO inh 2.5µM
COC(=O)[C@@]1(Cc2ccc(OC)cc2)[C@H]2c3cc(C(=O)N4CCCC4)n(CCc4c[nH]c5ccc(OC)cc45)c3C[C@H]2CN1C(=O)c1ccccc1	none (no result: 15-hLO inh)
